ADAM10 inh: ADAM10 inhibition, QFRET primary screen; AID 720582; inhibition, % at 7 µM; recombinant ADAM10, EDANS/DABCYL FRET peptide cleavage, 3 h; O14672; actives 0.62% (n = 370,000);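 active = inhibition above a per-campaign cutoff equal to the mean of compounds falling between control-based bounds plus 3 SD, cut at about 20% in these data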
ADAM17 inh: inhibits human ADAM17; recombinant ADAM17, EDANS/DABCYL FRET peptide cleavage; inhibition, % at 6.95 µM; actives 0.83% (n = 370,000); AID 720648;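 active = inhibition above the mean of compounds lying between control limits plus 3 SD, set per campaign, cut at about 8.5% in these data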
KLK7 zymogen act: proKLK7 (human) activation, primary screen; AID 652039; purified proKLK7, EDANS-DABCYL substrate fluorescence; 100% is mature enzyme control, 0% vehicle; activation, % at 7 µM; actives 0.9% (n = 370,000);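 active = activation above the mean of all tested compounds plus 3 SD, computed per campaign excluding outliers beyond control limits, cut at about 13% in these data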
PLC-gamma1 inh: inhibitors of human phospholipase C gamma1; P19174; purified PLC-gamma1, fluorogenic substrate, fluorescence; inhibition, % at 12.2 µM; actives 0.84% (n = 370,000); in the data active = inhibition above about 9.5%
PLCb3 inh: inhibitors of human phospholipase C beta3 | Q01970 | Purified PLC-beta3, fluorogenic substrate, fluorescence | inhibition, % at 12.2 µM | actives 0.18% (n = 370,000) | AID 720704; in the data active = inhibition above about 11%
proKLK7 act conf: confirmation of human kallikrein-7 zymogen activators | shares compounds with KLK7 zymogen act | purified proKLK7, EDANS-DABCYL substrate fluorescence; scaled: vehicle 0, mature enzyme 100 | activation, % at 7 µM | actives 68% (n = 3,200) | AID 686949;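 active = activation, as change over the incubation, above the mean of all tested compounds plus 3 SD, cut at about 13% in these data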
EDANS-DABCYL int: counter-screen for kallikrein-7 activators: EDANS-DABCYL optical interference; EDANS-DABCYL substrate fluorescence interference, no enzyme, 4 h; solvent 0%, active enzyme control 100%; actives 80% (n = 3,200); activation, % at 7 µM; shares compounds with KLK7 zymogen act;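 active = activation above the all-compound mean plus 3 SD, ignoring values outside control-based bounds, cut at about 4.8% in these data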;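 note: value is the 4 h activation minus the activation read at time zero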
K7 EDANS ctr: optically interferes with EDANS-DABCYL fluorescence, kallikrein-7 activator counter-screen | shares compounds with KLK7 zymogen act | EDANS-DABCYL peptide fluorescence interference, no enzyme | EC50, µM | actives 20% (n = 250) | AID 720493;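 active = compounds that raise the fluorescence signal in this interference counterscreen, with EC50 at or below 10 µM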;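 note: intact quenched peptide substrate alone read at 355 nm excitation and 520 nm emission; signal is fluorescence gain from T0 to T4 after four hours at room temperature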
Hits are given with their value; – = inactive; · = no result shown. Rows were chosen to be rich in hits. Some 2.9% of all compounds tested hit in one or more screens of this group.

SMILES	ADAM10 inh	ADAM17 inh	KLK7 zymogen act	PLC-gamma1 inh	PLCb3 inh	proKLK7 act conf	EDANS-DABCYL int	others
COC(=O)c1cc2c(ccc3ccccc32)oc1=O	–	–	65	–	–	67	74
COC(=O)[C@]12C[C@H](CC(=O)NCCc3ccccc3OC)C(=O)N(CCC3=CCCCC3)C1=C[C@H](C(C)C)O[C@@H]2C1CC1	–	–	–	–	–	·	·
CC(C)C[C@@H]1COc2cc(NCCO)ccc2S(=O)(=O)N1	–	–	–	–	–	·	·
CCOC(=O)CC(=O)Nc1cc2ccc(OC)c(OC)c2cc1C(=O)OCC	–	–	16	–	–	–	–
Cc1cc(=O)oc2c3c4c(cc12)OCCN4CCC3	–	–	70	–	–	67	64
COC(=O)CC(=O)CSc1nc(C)cc(C)c1C#N	–	–	20.4	–	–	93.0	91.3
O=C1NC(c2cccc(OCc3ccccc3)c2)Nc2ccccc21 (stereo not given)	–	–	14.5	–	–	–	–
Cc1ccc(Nc2c(F)cccc2Cl)c(CC(=O)O)c1	–	–	–	–	–	·	·
Cn1c(=O)c2cc(NC(=O)OCCF)ccc2n1Cc1cccc(C(F)(F)F)c1	–	–	13	–	–	–	5.7
Cc1cc2c3c(ccc(C)c3n1)N=CN2c1ccccc1	–	–	61.7	–	–	–	4.8
CCN(C(=O)c1cc2c(=O)n3ccccc3nc2n1CCCOC)C1CCCCC1	–	–	55	–	–	76	78
CCc1cc(=O)oc2c3c(cc(OCC(=O)NCc4cccnc4)c12)OC(C)(C)CC3	–	–	18	–	–	–	–
CCOC(=O)c1ccc(NC(=O)c2ccc(NC(=O)c3ccccc3)cc2)cc1	–	–	–	–	–	·	·
C[C@@H](c1ccccc1)N1C[C@H](COCc2ccccc2)Oc2cc(N3CCC[C@H]3C(N)=O)ccc2S1(=O)=O	–	–	–	–	–	·	·
COc1ccc(Cn2ccc3ccc(-c4ccc5ccn(Cc6ccc(F)cc6)c5c4)cc32)cc1	–	–	–	–	–	·	·
COc1cc(OC)c(/C=N/n2c(C)nnc2C)c(OC)c1	–	–	16.2	–	–	–	–
Cc1ccc(C)c(N2CCN(S(=O)(=O)c3ccc4c(c3)C(C)(C)C(=O)N4C)CC2)c1	–	–	–	–	–	·	·
O=C1CCN(S(=O)(=O)c2ccc(Cl)cc2)N1	–	–	–	–	–	·	·
O=C(COC(=O)c1ccccc1SCC(=O)NC1CCS(=O)(=O)C1)NC1CCS(=O)(=O)C1 (stereo not given)	–	–	14	–	–	19	19
CCN(CC)CCn1cnc2c([nH]c3cccc(OC)c32)c1=O	–	–	67.3	–	–	27.9	30.9
Cc1ccc(C2=N/C(=C\c3coc4ccccc4c3=O)C(=O)O2)cc1	–	–	–	–	–	·	·
CN(C)CCNC(=O)c1ccc2c(c1)N(Cc1ccc(F)cc1)CCS2	–	–	62	–	–	–	–
CCOC(=O)[C@@]12CCCC=C1N(CCc1ccc(Cl)cc1)C(=O)[C@H]2CC(=O)NCc1cccc(C(F)(F)F)c1	–	–	–	–	–	·	·
COc1ccc(C2NC(=O)c3ccccc3N2)c(OC)c1OC (stereo not given)	–	–	32.7	–	–	45.2	47.2
C=CCN1C(=O)[C@H](CC(=O)NCCCC)[C@@]2(C(=O)OCC)CCCC=C12	–	–	–	–	–	·	·
SMILES	ADAM10 inh	ADAM17 inh	KLK7 zymogen act	PLC-gamma1 inh	PLCb3 inh	proKLK7 act conf	EDANS-DABCYL int	others
CCCCN(C(=O)NC(=O)Nc1ccc(C)cn1)S(C)(=O)=O	–	–	18.9	–	–	–	–
OC1c2cc(Cl)cc(Cl)c2N=C2CCCN21 (stereo not given)	–	–	15	–	–	18	11	K7 EDANS ctr=–
O=C(NCc1ccco1)C1CCCN(S(=O)(=O)c2cccs2)C1 (stereo not given)	–	–	–	–	–	·	·
CCCc1cc(NCCOCCO)n2c(nc3ccccc32)c1C#N	–	–	45	–	–	42	27	K7 EDANS ctr=–
Cc1cc(OC(C)C(=O)NCC2CCC(C(=O)O)CC2)c2c(C)cc(=O)oc2c1 (stereo not given)	–	–	12.8	–	–	–	12.2
CC1(C)CC(=O)C=C(Nc2ccccc2N)C1	–	–	–	–	–	·	·

Source: PubChem
